Compounds with a hit are over-represented: about 8.1% of the library has one in this group of screens.
SW480 rereplic: inducers of DNA re-replication in SW480 colon cancer cells; SW480 DNA re-replication, Hoechst DNA content imaging, 48 h; Potency, µM (series often up to 46.1 µM), for the others: top-dose re-replication activation, actives largely listed as activators; 1.8% of 340,000 active; AID 624297; further: % of control where 0% means no effect; nearly all actives have a fitted effect of over 55% in size
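DNA re-replication was detected as more nuclei of elevated Hoechst intensity after 48 hr exposure to compound (23 nL pinned per well of 250 cells).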
MCF10A rereplic: induces DNA re-replication in MCF 10a normal breast cells; MCF 10A DNA re-replication, Hoechst nuclear intensity, 48 h; Potency, µM (doses to about 46.1 µM), without a hit: at the top dose activity, positive = re-replication, hits mostly activators; 2.9% of 350,000 active; further: % of control where 0% means no effect; nearly all actives have a fitted effect of over 50% in size
ELG1 repair inh: ELG1-dependent DNA repair inhibition. HEK293T ELG1-luciferase reporter, luminescence, 16 h; DNA damage induced by 5-fluorouridine. 2.3% of 330,000 active. Potency, µM (doses to about 46.1 µM), for the others: at the top dose activity change, negative = inhibition, actives largely listed as inhibitors; further: on the % scale 0 is the no-effect control and ±100 the full control effect; nearly all actives have a fitted effect of over 55% in size
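Cells (2,000 per well) received 5-fluorouridine plus test compound or DMSO and were incubated 16 hr at 37 °C, 5% CO2. Luciferase activity was read by luminescence 30 min after ONE-Glo addition; signal suppression marked inhibition of damage-induced ELG1 function.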
KB-V1 MDR tox: KB-V1 MDR subline cytotoxicity | KB-V1 MDR cells viability, CellTiter-Glo, 72 h | Potency, µM (titrated, usually from 46.1 µM), actives largely listed as cytotoxic | 3.4% of 400,000 active | AID 1347076; further: on the % scale 0 is the no-effect control and ±100 the full control effect; nearly all actives have a fitted effect of over 60% in size
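Drug-selected KB-V1 cells, grown in DMEM lacking phenol red with 10% FBS, receive compound titrations; after three days at 37 degrees C, surviving cell ATP is quantified by CellTiter-Glo luminescence and responses normalized and curve-fitted.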
KB-3-1 cytotox: kills parental KB-3-1 adenocarcinoma cells; KB-3-1 viability, CellTiter-Glo ATP luminescence, 72 h; Potency, µM (highest dose often 46.1 µM), most hits filed as cytotoxic; 1.4% of 400,000 active; further: on the % scale 0 is the no-effect control and ±100 the full control effect; nearly all actives have a fitted effect of over 60% in size
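Cells are dispensed, compounds pinned in, plates held at 37 °C for 72 h, then CellTiter-Glo is added and luminescence read after 10 minutes. Cell line: parental KB-3-1 in phenol-red-free DMEM, 10% FBS.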
Active calls of the source: *; i = inactive; ? = inconclusive; / = no result shown; ! = a repeat was not active; [ ] = dose if it differs, or a comment. The call rests on the fitted dose curve; in most records, active means well fitted curve in the direction sought with a large enough effect; inconclusive means small, poorly fitted or top-dose-only effect, or another doubt; inactive means no such curve, though single readings can be large; an effect the other way counts as inactive or inconclusive. Potency means the concentration at half of the fitted maximal effect.

SMILES	SW480 rereplic	MCF10A rereplic	ELG1 repair inh	KB-V1 MDR tox	KB-3-1 cytotox
CCCCn1c(SCc2nnc(-c3ccccc3)o2)nc2c1c(=O)n(C)c(=O)n2C	-5.3%	3.9%	5.8%	2.59µM*	i
CC1(C)CC(=O)C=C(c2ccc(COC(=O)c3ccc(-c4ccccc4)cc3)cc2)C1=O	/	/	/	i	i
CCOC(=O)Cc1csc(NC(=O)c2cc(C)c(C)s2)n1	-1.3%	-0.2%	7.9%	18.4µM*	?
CCC(=O)Nc1ccc2c(c1)Cc1cc([N+](=O)[O-])ccc1-2	9.4%	16.5%	/	i	i
Cn1c2ccccc2c2cnn(CC(=O)Nc3ccccc3F)c(=O)c21	/	/	/	i	i
CCc1ccc(C(=O)c2cn(CC(=O)Nc3ccc4c(c3)OCO4)c3ccc(F)cc3c2=O)cc1	/	/	/	i	?
Cc1ccccc1CN(C)CCc1ccccn1	-2.4%	0.651µM*	-7.5%	i	i
COc1cccc(NC(=O)[C@@H]2CCCN2C(=O)C2CCN(S(=O)(=O)c3ccc(C)cc3)CC2)c1	15.8%	7.6%	-3.6%	18.4µM*	i
COc1cccc(-c2nc(SCC(=O)NC3CCCC3)c(-c3ccccc3)[nH]2)c1	/	/	/	i	i
COc1cc(NC(=O)CN2c3ccccc3CC2C)cc(OC)c1OC (configuration not stated)	0.5%	19.0%	16.4µM*	i	i
Cc1ncc(COP(=O)(O)O)c(CN)c1O	-3.4%	-4.8%	/	/	/
O=C1C(Cc2ccc(Br)cc2)SC(=Nc2ccccc2)N1c1ccccc1 (configuration not stated)	?	?	-11.0%	20.6µM*	?
Cc1ccc2nc(/C=C/c3ccc(N(C)C)cc3)ccc2c1	/	/	/	?	i
COc1cccc(/C=N/NC(=O)c2nc(-c3ccccc3)cc(-c3ccccc3)n2)c1	-5.1%	?	7.31µM*	?	i
COCCCN(C(=O)CSCC(=O)Nc1ccc(C)cc1)c1c(N)n(Cc2ccccc2)c(=O)[nH]c1=O	0.8%	-1.8%	/	i	i
CC(=NCCc1c(C)[nH]c2ccc(C)cc12)C1=C(O)CC(c2ccccc2)CC1=O (configuration not stated)	6.51µM*	2.31µM*	?	5.8µM*	5.8µM*
Cc1nc(-c2cccnc2)sc1C(=O)Nc1cccc(C(F)(F)F)c1	-3.3%	7.9%	?	16.4µM*	i
O=[N+]([O-])c1cc(/C=N/n2cnnc2)ccc1N1CCCC1	-169.2%	0.3%	-12.0%	2.59µM*	i
Cc1cccc(N2CCN(C(=O)Cc3c(C(=O)O)c(C)cn3C)CC2)c1C	/	/	/	i	i
CCOc1ccccc1NC(=O)Cn1ncc2c([nH]c3ccccc32)c1=O	/	/	/	i	i
CC(=O)OCC(=O)[C@@]12OC3(CCCC3)O[C@@H]1C[C@H]1[C@@H]3CCC4=CC(=O)C=C[C@]4(C)[C@@]3(F)[C@@H](O)C[C@@]12C	0.259µM*!	?	-1.2%	i	i
C=CCNC(=S)NNC(=O)c1cccn(Cc2ccc(Cl)cc2Cl)c1=O	-12.9%	5.1%	-18.7%	23.1µM*	i
Cc1ccc(C(=O)NCc2ccco2)c(C)c1	-3.8%[9.22 µM]	-8.2%	?	?	i
CCOC(=O)CC1COCCN1Cc1cn(C)nc1-c1ccccc1F (configuration not stated)	-3.7%	-0.8%	8.3%	i	i
CCn1c2ccccc2c2cc(NC(=O)COc3ccc(OC)cc3)ccc21	-11.5%	0.2%	-2.4%	i	i
SMILES	SW480 rereplic	MCF10A rereplic	ELG1 repair inh	KB-V1 MDR tox	KB-3-1 cytotox
NNC(=O)c1cc2c(s1)-c1cc(Cl)ccc1SC2	29.1µM*	20.6µM*	?	i	?
CC(C)CC(N)c1csc(NC(=O)Nc2ccccc2C(C)(C)C)n1 (configuration not stated)	/	/	/	23.1µM*	?
NC(=O)c1ccsc1NC(=O)C1CCN(S(=O)(=O)c2cccs2)CC1	2.7%	8.5%	?	i	i
CCOC(=O)C1(C(F)(F)F)N=C(C(F)(F)F)Nc2ccc(F)cc21 (configuration not stated)	13µM*	-1.9%	3.7%	?	i
C/C=C/c1ccc(OCCCCN2CCN(CC)CC2)c(OC)c1	8.2µM*	-5.1%	10.3%	i	i
Brc1cccc[n+]1Cc1ccc(C[n+]2ccccc2Br)cc1	/	/	/	i	?
Cc1ccc(NC(=O)CSc2nnc(Cc3csc(C)n3)o2)cc1	7.4%	-0.9%	?	i	i
COC(=O)c1cn(NC(=O)Cn2nc([N+](=O)[O-])c(Br)c2C)c(=O)c2ccccc12	-3.8%	1.0%	5.6%	i	i
CCOC(=O)[C@@H]1[C@H]2COc3ccccc3[C@@H]2N2C(=O)N(c3ccc(Br)cc3)C(=O)[C@]12C	23.1µM*	-7.1%	3.5%	i	i
CCN(C(=O)COc1ccc2ccc(=O)oc2c1)C1CCCCC1	-5.9%	0.0%	0.0%	18.4µM*	i
Cc1cccc(NC(=S)NNC(=O)c2cc3c(s2)CCC(C)C3)c1C (configuration not stated)	-3.7%	16.4µM*	-6.2%	?	i
Cc1ccc([C@H]2C[C@H](O)[C@@H](n3cc(C4CC4)nn3)CN2C(=O)c2cccs2)cc1	/	/	/	i	i
O=C(CSc1ncc(-c2ccc(F)cc2)n1Cc1ccco1)Nc1nccs1	-0.2%	0.0%	2.5%	?	?
CCCc1nc2ccccc2c(=O)n1/N=C/c1ccc(O)cc1	-6.3%	-0.5%	11.6µM*	?	i
Cc1ccc(CNC(=O)C2CCCN2C(=O)Nc2ccccc2)cc1 (configuration not stated)	-1.3%	0.651µM*	-13.1%	i	i
CCn1c(COc2ccccc2C)nnc1SCC(=O)Nc1ccc2c(c1)OCCO2	-9.3%	?	?	4.61µM*	i
CCCCCn1c(=N)c(S(=O)(=O)c2ccccc2)cc2c(=O)n3ccccc3nc21	/	/	/	?	i
COc1ccccc1N(/N=C1\Sc2ccccc2C1=O)C(C)=O	3.7%	6.1%	?	i	i
CCC(C)c1ccccc1NC(=O)COc1ccc(-c2nnco2)cc1 (configuration not stated)	6.0%	0.0%	15.1%	i	i

High-throughput results: PubChem, National Center for Advancing Translational Sciences (NCATS)
